Reference: PubChem BioAssay (NCATS)
“And” between values parts separate entries of the source, which are not always exact repeats. Identical values can stand only once. Inconclusive results are not listed. A call without a number means that no potency is given here. A number with no mark means an inactive call. The source made the active and inactive calls. Calls come from the whole dose curve; as a rule, active = well fitted curve in the direction sought with a large enough effect; inconclusive = small, poorly fitted or top-dose-only effect, or another doubt; inactive = no such curve, though single readings can be large; an effect the other way counts as inactive or inconclusive.

Assays:
[1] = biological target: Cellular tumor antigen p53 (Homo sapiens) (UniProt P04637); assay: Primary qHTS for small molecule compounds that upregulate eGFP-tagged delta133p53alpha (in N-terminal) cells. (AID 2060322); details: NCI-H358 eGFP-delta133p53alpha fluorescence, 24 h; activation: hits give high values; note: nearly all actives have a fitted effect of over 75% in size; note: potency is the fitted concentration of half-maximal effect;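 for activation: cells pre-induced with doxycycline then dosed without doxycycline; series mostly up to about 56 µM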
How it was run: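 NCI-H358 cells pre-induced 24 h with 10 ng/ml doxycycline for eGFP-delta133p53alpha, plated dox-free and exposed 24 h at 37C to titrated compounds. Fixed, Hoechst-stained; gated GFP peak intensity by laser scanning cytometry, normalized to DMSO (0%) and 57.5 uM 5-azacytidine (100%).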

[2] = biological target: Aldehyde dehydrogenase, mitochondrial (Homo sapiens) (UniProt P05091); assay: qHTS for Inhibitors of the Aldehyde Dehydrogenase Family (ALDH2) Primary screen (AID 2061308); note: nearly all actives have a fitted effect of over 55% in size
[3] = biological target: Retinaldehyde dehydrogenase 3 (Homo sapiens) (UniProt P47895); assay: qHTS for Inhibitors of the Aldehyde Dehydrogenase Family (ALDH1A3) Primary screen (AID 2061315)

Chain of Cellular tumor antigen p53 (Homo sapiens) (P04637 whole entry, looked up): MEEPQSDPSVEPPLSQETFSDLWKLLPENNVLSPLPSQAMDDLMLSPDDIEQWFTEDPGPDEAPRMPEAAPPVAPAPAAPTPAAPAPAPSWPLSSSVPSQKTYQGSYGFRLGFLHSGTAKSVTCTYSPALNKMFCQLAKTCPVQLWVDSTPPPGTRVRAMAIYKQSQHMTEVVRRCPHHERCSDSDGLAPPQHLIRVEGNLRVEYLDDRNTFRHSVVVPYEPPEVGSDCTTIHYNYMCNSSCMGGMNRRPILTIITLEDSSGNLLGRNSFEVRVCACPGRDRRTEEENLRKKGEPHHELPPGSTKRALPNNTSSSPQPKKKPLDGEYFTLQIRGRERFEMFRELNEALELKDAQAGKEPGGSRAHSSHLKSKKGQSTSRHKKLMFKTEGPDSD

Row | Structure (SMILES) | activation [1] | Potency [2] | Potency [3] | activity change, negative = inhibition [2] | activity change, negative = inhibition [3] | Potency [1]
1 | O=C(NOC[C@H](O)CO)c1ccc(F)c(F)c1Nc1ccc(I)cc1F | 8.59% | inactive | inactive | – | – | –
2 | C=C1C[C@]23C[C@H]1CC[C@H]2[C@]1(C)CCC[C@@](C)(C(=O)O)[C@H]1[C@@H]3C(=O)O | -8.04% | inactive | inactive | – | – | –
3 | CC1(C)O[C@H]2CC(=O)OC[C@]23[C@H]2CC[C@@]4(C)[C@H](c5ccoc5)OC(=O)[C@H]5O[C@]54[C@]2(C)C(=O)C[C@@H]13 | -25.4% and 64.1% and 3.82% | inactive | inactive | – | – | –
4 | COC(=O)c1cc(OC)c(O[C@@H]2O[C@@H](C)[C@H](O)[C@@H](O)[C@H]2O)c(OC)c1 | 1.53% | inactive | inactive | – | – | –
5 | C[C@@H]1O[C@@H](O[C@H]2[C@H](O)[C@@H](O)[C@H](OC[C@H]3O[C@@H](OC(=O)[C@]45CCC(C)(C)C[C@H]4C4=CCC6[C@@]7(C)C[C@H](O)[C@H](O[C@@H]8O[C@H](CO)[C@@H](O)[C@H](O)[C@H]8O)[C@@](C)(C(=O)O)C7CC[C@@]6(C)[C@]4(C)CC5)[C@H](O[C@@H]4O[C@H](CO)[C@@H](O)[C@H](O)[C@H]4O)[C@@H](O)[C@@H]3O)O[C@@H]2CO)[C@H](O)[C@H](O)[C@H]1O (stereo partly drawn) | 18.8% | – | – | 8.16% [at 11.2 µM] | -4.1% [at 11.2 µM] | –
6 | CCN(CC)c1ccc2c(O)c(C=Nc3ccc(CC(=O)O)c(-c4c5c(nc6ccccc46)CCC(C(=O)NN)C5)c3)c(=O)oc2c1 (stereo not drawn) | – | inactive | inactive | – | – | 5.36 µM (active)
7 | CC(=O)C1CCC(=O)N1Cc1ccccc1 (stereo not drawn) | -13.7% | inactive | inactive | – | – | –
8 | O=S(=O)(c1ccccc1)N(CC(F)(F)F)c1ccc(C(O)(C(F)(F)F)C(F)(F)F)cc1 | -3.67% | inactive | inactive | – | – | –
9 | CC(C)CCC[C@@H](C)[C@H]1CC[C@H]2[C@@H]3CC(=O)[C@H]4C[C@@H](O)CC[C@]4(C)[C@H]3CC[C@]12C | -7% | inactive | inactive | – | – | –
10 | COC(=O)c1ccccc1O[C@@H]1O[C@H](CO)[C@@H](O)[C@H](O)[C@H]1O[C@@H]1O[C@@H](C)[C@H](O)[C@@H](O)[C@H]1O | -10.7% | inactive | inactive | – | – | –
11 | CC1(C)CC[C@]2(C(=O)O[C@@H]3O[C@H](CO)[C@@H](O)[C@H](O)[C@H]3O)CC[C@]3(C)C(=CCC4[C@@]5(C)C[C@@H](O)[C@H](O)[C@@](C)(CO)C5[C@H](O)C[C@]43C)C2C1 (stereo partly drawn) | 3.82% | inactive | inactive | – | – | –
12 | CC1(C)CC2C(C1)C(C)(O)C13CC1(COC3=O)C2O (stereo not drawn) | 8.93% | inactive | inactive | – | – | –
13 | COc1cc(C(=O)NC2CCN(C)CC2)ccc1Nc1ncc2c(n1)N(C1CCCC1)CC(F)(F)C(=O)N2C | 29.5% | inactive | inactive | – | – | –
14 | C/C(=C\CCC(C)CCO)C(=O)O[C@@H]1[C@@H](O)[C@H](OC2OC=C(C(=O)O)C3CCC(C)(O)C23)O[C@H](CO)[C@H]1O (stereo partly drawn) | 13.4% | inactive | inactive | – | – | –
15 | COc1cc2c(cc1OC)[C@@H]1[C@H](O)[C@@H](OC)C=C3CCN(C2)[C@H]31 | – | inactive | inactive | – | – | 16.6 µM (active)
16 | CC1CC(=O)C2=C(O1)OC1(C)CCC3C(C)(C)C=CC(=O)C3(C)C1C2 (stereo not drawn) | -29.5% | inactive | inactive | – | – | –
17 | CC1(C)OC(=O)C=C[C@@]2(C)C1CC(=O)[C@]1(C)C2CC[C@@]2(C)[C@H](c3ccoc3)OC(=O)[C@H]3O[C@]321 (stereo partly drawn) | -19.1% | inactive | inactive | – | – | –
18 | Cc1ccccc1CN1C2=NCCN2C(=O)C2=C1CCN(Cc1ccccc1)C2 | 29% | inactive | inactive | – | – | –
19 | O=C(/C=C/c1ccc(O)cc1)OCC1=C[C@@H](O)[C@@H]2C=CO[C@@H](O[C@@H]3O[C@H](CO)[C@@H](O)[C@H](O)[C@H]3O)[C@H]12 | -9.16% | inactive | inactive | – | – | –
20 | CC(=O)c1ccc2c(c1)C(O)C(C(C)(C)O)O2 (stereo not drawn) | -6.11% | inactive | inactive | – | – | –
21 | C=C(C)C(=O)O[C@H]1C[C@@](C)(OC(C)=O)[C@@]2(O)CC[C@@](C)(O)[C@H](OC(C)=O)[C@@]23OC(=O)C(COC)=C13 | -9.16% | inactive | inactive | – | – | –
